JMJD2A Tudor: inhibitors of human JMJD2A Tudor domain; Potency, µM (titrated, usually from 114 µM), inactives show at the top dose activity change, negative = inhibition, actives largely listed as inhibitors; AID 504339; O75164; 4.4% of 390,000 active; AlphaScreen JMJD2A-Tudor / H3K4me3 peptide binding; also: potency is read from the fitted curve at half-maximal effect; % is scaled to controls: 0 for no effect and ±100 for the full control effect; nearly all actives have a fitted effect of over 50% in size
Target sequence (O75164 whole entry, looked up, the tested form may be a part): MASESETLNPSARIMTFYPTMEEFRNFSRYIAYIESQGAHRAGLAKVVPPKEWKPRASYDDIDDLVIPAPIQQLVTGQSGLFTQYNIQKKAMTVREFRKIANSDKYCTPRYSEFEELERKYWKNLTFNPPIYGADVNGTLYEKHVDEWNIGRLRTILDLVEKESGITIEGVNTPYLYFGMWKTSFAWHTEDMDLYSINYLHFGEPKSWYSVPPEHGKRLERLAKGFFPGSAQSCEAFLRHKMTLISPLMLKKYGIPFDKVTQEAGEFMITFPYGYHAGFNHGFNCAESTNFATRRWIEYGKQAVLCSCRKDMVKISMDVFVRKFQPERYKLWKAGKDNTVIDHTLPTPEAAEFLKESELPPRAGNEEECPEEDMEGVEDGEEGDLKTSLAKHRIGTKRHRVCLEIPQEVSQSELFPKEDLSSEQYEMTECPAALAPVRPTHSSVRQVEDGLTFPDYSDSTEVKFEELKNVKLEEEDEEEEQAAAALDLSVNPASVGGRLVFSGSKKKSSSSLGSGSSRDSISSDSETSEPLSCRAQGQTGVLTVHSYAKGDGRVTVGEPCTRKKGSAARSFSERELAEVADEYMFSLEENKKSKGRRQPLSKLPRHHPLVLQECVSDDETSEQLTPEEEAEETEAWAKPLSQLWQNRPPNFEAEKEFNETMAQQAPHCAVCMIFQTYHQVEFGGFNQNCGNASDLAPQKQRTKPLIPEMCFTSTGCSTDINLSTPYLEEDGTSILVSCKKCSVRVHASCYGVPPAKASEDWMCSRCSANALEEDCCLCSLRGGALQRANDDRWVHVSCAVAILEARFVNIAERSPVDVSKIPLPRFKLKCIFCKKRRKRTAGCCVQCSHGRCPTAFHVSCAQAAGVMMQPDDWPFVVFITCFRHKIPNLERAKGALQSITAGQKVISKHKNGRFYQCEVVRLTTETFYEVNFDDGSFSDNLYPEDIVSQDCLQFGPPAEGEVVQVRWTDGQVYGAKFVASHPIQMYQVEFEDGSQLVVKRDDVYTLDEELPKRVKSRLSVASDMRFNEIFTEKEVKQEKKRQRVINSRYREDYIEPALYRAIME
G9a inh: blocks human histone lysine methyltransferase G9a. Q96KQ7. AID 504332. 8.8% of 350,000 active. G9a H3K9 monomethylation, AlphaScreen, 2 h. Potency, µM (titrated, usually from 102 µM), for the others: at the highest dose activity, negative = inhibition, hits mostly inhibitors; also: potency is read from the fitted curve at half-maximal effect; % is scaled to controls: 0 for no effect and ±100 for the full control effect; nearly all actives have a fitted effect of over 75% in size
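Step 1: enzyme (final 20 nM) with compound, 15 min RT. Step 2: substrate peptide 500 nM and SAM 20 uM, 2 h RT. Step 3: anti-H3K9me1 antibody and AlphaScreen beads, 10 min, then plate read.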
PI5P4Ka inh: PI5P4K alpha (human) kinase inhibition; P48426; PI5P4Kalpha enzyme, ADP-Glo luminescence, 60 min; active compounds read low; max response, %; 1.2% of 330,000 active; active = max response of -50% or lower; inconclusive = between -30% and -50%; inactive = -30% or higher; also: value at the top dose of about 77 µM; % is scaled to controls: 0 for no effect and ±100 for the full control effect
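Single end-point luminescence (ADP-Glo) quantified ADP from PI5P4Kalpha turnover; ATP 5 microM final, 1 h at RT, 0.1% CHAPS and 0.28 mM EGTA in HEPES pH 7.4.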
PLK1 PBD block: blocks phosphopeptide binding to human PLK1 polo-box domain; P53350; Plk1 PBD binding of FITC phosphopeptide, fluorescence polarization; Potency, µM, without a hit: max response, negative = inhibition, usual class: inhibitors; 2.8% of 360,000 active; also: potency is read from the fitted curve at half-maximal effect; series mostly up to about 57 µM; % is scaled to controls: 0 for no effect and ±100 for the full control effect; nearly all actives have a fitted effect of over 65% in size
BAZ2B block: inhibitors of human BAZ2B bromodomain; AID 504333; Q9UIF8; AlphaScreen BAZ2B-H3K14Ac peptide displacement; Potency, µM (titrated, usually from 114 µM), without a hit: at the highest dose activity change, negative = inhibition, actives largely listed as inhibitors; 4.4% of 360,000 active; also: potency is read from the fitted curve at half-maximal effect; % is scaled to controls: 0 for no effect and ±100 for the full control effect; nearly all actives have a fitted effect of over 60% in size
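Protein-peptide AlphaScreen: BAZ2B 50 nM, b-H3K14Ac 50 nM, 1x PBS pH 7.4 + 0.01% Tween-20. Preincubation 30 min RT; cpd 30 min RT (top 110 uM); beads 20 min RT, light-protected.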
HP1b binding inh: blocks HP1-beta chromodomain binding to methylated histone tails; P83916; AlphaScreen HP1-beta / biotin-H3K9me3 peptide binding; Potency, µM (highest dose often 114 µM), without a hit: at the top dose activity change, negative = inhibition, actives largely listed as inhibitors; 0.56% of 390,000 active; also: potency is read from the fitted curve at half-maximal effect; nearly all actives have a fitted effect of over 70% in size
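HP1-beta protein (50 nM final) preincubated 30 min at room temperature with biotinylated H3(1-18)K9me3 peptide (50 nM) in PBS pH 7.4, 0.01% Tween-20, then compound added for 30 min. AlphaScreen streptavidin donor/nickel chelate acceptor beads (10 ug/mL final), 30 min dark, luminescence read.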
Numbers without * were called inactive; u = inconclusive; x = not tested or not shown; ! = not active in a repeat; [ ] = another dose, or the depositor's remark. Most compounds without a hit are left out; they make up all but 12% or so of the library. Unless noted, calls follow the shape of the dose curve; as a rule, active = well fitted curve in the direction sought with a large enough effect; inconclusive = small, poorly fitted or top-dose-only effect, or another doubt; inactive = no such curve, though single readings can be large; an effect the other way counts as inactive or inconclusive.

SMILES | JMJD2A Tudor | G9a inh | PI5P4Ka inh | PLK1 PBD block | BAZ2B block | HP1b binding inh
O=C(NC1CCCCC1)c1ccc(-c2ccccc2[N+](=O)[O-])o1 | u | u | 0.8 | -16.7% | u | -4.9%
COc1ccc(CCNC(=O)CCNC(=O)N2CC(=O)Nc3ccccc32)cc1 | u | 0.8% | -2.0 | 21.2µM* | 8.1% | 10.1%
CCCCCCC1(C)NC(=O)N(C(C)C(=O)Nc2ccc(N3CCOCC3)cc2)C1=O (stereo not drawn) | -26.0% | 17.3%[12.7 µM] | -0.1 | -0.7% | 7.2% | 22.2%
Cc1ccc2nc(N(Cc3cccnc3)C(=O)COc3ccccc3)sc2c1 | -11.7% | 6.3%[59 µM] | x | x | -4.3% | 27.0%
CC(=O)N1CCN(C(=S)c2ccc(Cl)cc2)CC1 | -6.6% | 25.1µM* | 3.4 | 21.2µM* | 40.8% | u
COc1ccc2[nH]c(=O)cc(C(=O)O)c2c1 | u | 35.5µM* | 4.7 | -4.7% | 50.1µM* | -6.7%
Cc1ccc(C(=O)O)cc1NC(=O)C1=CSCCO1 | 14.4% | 50.1µM* | 0.7 | -7.1% | -7.2% | 53.3%
COCC(=O)N1c2nc(C(C)C)nn2C2(CCCCC2)[C@@H]2CCCC[C@@H]21 | -11.6% | 3.5%[59 µM] | x | x | 4.3% | 29.1%
NC(C(=O)O)C(c1ccccc1)C(F)F (stereo not drawn) | 50.1µM* | 11.2µM* | 1.2 | -13.6% | -30.9% | -0.6%
CC1CCc2c(sc(NS(=O)(=O)c3ccccc3)c2C(=O)OC(C)C)C1 (stereo not drawn) | -4.1% | u | -1.7 | 16.8µM* | 5.4% | 17.1%
Cc1cc(C)nc(Nc2ncc(O)n2-c2ccccc2)n1 | 56.2µM* | 107.4%[59 µM] | x | 1.6% | -36.9% | 15.4%
O=S(=O)(c1cccc(Cl)c1)N1CN(CC2CCCO2)c2nc3ccccc3nc21 (stereo not drawn) | -29.0% | x | 2.9 | -13.0% | u | 18.0%
Cn1c(SCC(=O)Nc2ccc(N3CCOCC3)cc2)nnc1C1CC1 | 1.4% | u | 0.1 | 2.3% | -5.5% | 37.9%
CCOc1ccccc1CNC(=O)c1cnc2sc(N3CCOCC3)nn2c1=O | -24.7% | 12.8%[59 µM] | x | x | -7.1% | -14.6%
Cc1ccc([C@@H]2C[C@H]3[C@@H](CN2S(=O)(=O)c2ccc(Cl)cc2)C(=O)C[C@@H](c2ccc(Cl)cc2)N3S(=O)(=O)c2ccccc2C)cc1 | x | x | 0.0 | -26.9% | x | x
COc1ccc(N2CC(C(=O)Nc3nnc(SCC(=O)N4CCOCC4)s3)CC2=O)cc1 (stereo not drawn) | -25.6% | 35.5µM* | u | -27.2% | -23.2% | 4.6%
COc1ccc2c(c1)c(=O)oc1cc(OCC(=O)NC3CCCCC3)ccc12 | 39.8µM* | 11.2µM* | x | -25.2% | 79.4µM* | u
Cc1cc(C)n2cc(CSc3nc4ccccc4[nH]3)nc2n1 | -4.2% | 20µM* | 2.1 | u | -8.5% | 35.2%
Cc1nc2ccccc2c2oc(C(=O)N3CCN(C4CCCCC4)CC3)cc12 | -11.3% | 14.8% | -1.0 | -6.9% | 11.6% | 30.5%
Cc1cccc2nc(-c3ccco3)c(Nc3ccccc3)n12 | u | u | 8.7 | -2.7% | 39.8µM* | -3.8%
Cc1ccc(/C=N/NC(=O)c2ccccn2)s1 | -9.2% | u | -10.0 | 4.9% | u | 39.4%
CN1CCN(c2ncc3nc(-c4cn(C)c5ccccc45)c(=O)n(Cc4cccs4)c3n2)CC1 | x | -24.6%[0.501 µM] | x | x | x | x
COc1ncnc2c1NC1=C(S2)C(=NCCC(=O)O)CC(C)(C)C1 | -31.6% | 17.8µM* | -4.9 | u | u | 48.1%
Cc1n[nH]c(=O)c2c(NC(=O)CSc3nn(-c4ccccc4)c(=S)s3)oc(C)c12 | -19.2% | u | 4.0 | -3.2% | -25.5% | 19.0%
COc1cccc(CNc2ccc3c(c2)CCC3)c1 | u | 14.1µM* | x | -17.0% | u | -14.0%
SMILES | JMJD2A Tudor | G9a inh | PI5P4Ka inh | PLK1 PBD block | BAZ2B block | HP1b binding inh
O=C(NCc1ccc(F)cc1)c1ccc2c(O)c(S(=O)(=O)c3ccccc3)c(=O)[nH]c2c1 | -6.6% | u | x | x | -26.7% | 39.1%
Cc1ccc(S(=O)(=O)N2CCN(c3ccnc(-c4cccs4)n3)CC2)cc1 | -29.9% | x | x | x | x | 19.7%
CCCNC(=O)N1CCN(c2ncccn2)CC1 | -8.3% | 14.6%[59 µM] | -4.7 | -2.2% | 6.6% | 30.4%
CSc1nnc(Cn2c(=O)sc3ccccc32)n1CCc1ccccc1 | u | -18.2% | 5.6 | 21.2µM* | -3.1% | 4.2%
Cc1cc(C)n2cc(CSc3nc4ccccc4s3)nc2n1 | -5.5% | u | 1.9 | -16.1% | -3.2% | 36.0%
CC(C)(C)c1ccc(-c2n[nH]c(=S)n2/N=C/c2ccncc2)cc1 | u | 2.51µM* | 0.8 | -8.8% | -9.3% | 6.8%
c1ccc2c(c1)nnn2Cc1nnc2sc(-c3ccc4c(c3)OCCO4)nn12 | -29.4% | u | x | 10.6µM* | -1.2% | -35.9%
CN(C)c1ccc(CCc2ccc(N)cc2)cc1 | 56.2µM* | x | 12.0 | 3.8% | x | 50.1µM*
O=C(O)CCCCCn1c(SCC(=O)c2ccc(O)c(O)c2)nc2ccsc2c1=O | u | 79.4µM* | 7.9 | -4.2% | u | -1.9%
CC(C)(C)C1CCC(OC(=O)C[N+]2(C)CCCCC2)CC1 (stereo not drawn) | -14.5% | -30.3% | -1.4 | -1.0% | -14.4% | 32.6%
CCCSc1cc(N2CCN(C)CC2)nc(-c2ccc(OC)cc2)n1 | u | 50.1µM* | 8.0 | -3.0% | 50.1µM* | -25.4%
Cc1nc2scc(C)n2c(=O)c1S(=O)(=O)Nc1ccc(N2CCN(C(=O)C(C)C)CC2)cc1 | 39.8µM*! | -15.4% | 1.2 | -1.3% | -11.1%[57.1 µM] | 49.8%
Cc1ccc(CN2CC(N3CCCC3)CS2(=O)=O)cc1 (stereo not drawn) | x | x | -1.2 | -17.3% | x | x
COCCn1c(-c2ccccc2)c(C)n2c3c(=O)n(C)c(=O)n(C)c3nc12 | -25.4% | -20.8%[59 µM] | x | x | u | 22.5%
NC(=O)c1nsc(C(=O)N(c2ccccc2)C(C(=O)NC2CCCCC2)c2ccc(O)cc2)c1N (stereo not drawn) | -11.0% | 9.8% | -0.4 | -3.1% | 4.6% | 0.6%
COc1ccc(S(=O)(=O)N2CCOCC2)cc1NC(=O)c1c(-c2ccccc2)noc1C | -16.6% | 6.3%[0.501 µM] | 4.1 | -8.2% | 9.8% | 38.8%
CC(C)c1ccccc1OCC(=O)Nc1ccc2[nH]ncc2c1 | -30.6% | 70.8µM* | -2.7 | -2.5% | 0.0% | 28.6%
O=C(CSc1nc2ccccc2n1S(=O)(=O)c1ccccc1)N1CCCC1 | -2.1% | 50.1µM* | -3.7 | 0.4% | 1.5% | 24.8%
CCN1CC(C)(C)N(C(=O)c2ccccc2)CC1(C)C | 9.0% | x | 2.1 | 6.6% | x | 44.4%
O=C(CSc1ccc2ccccc2c1)Nn1cnnc1 | 8.6% | 7.6%[12.7 µM] | 2.1 | -7.9% | -3.1% | 34.4%
